Laboratory results published in PubChem BioAssay AID1159580 (chemical genetic matrix, 2015).
“And” between values parts separate entries of the source, which are not always exact repeats. Equal entries are not always repeated. About 2,000 (36%) of roughly 5,500 compounds were called active. Roughly 18% stayed inconclusive and do not appear here. Rule as the data show it: active = normalized growth mostly below about 0.91 (no sharp cut-off); inconclusive = no clear call, values can overlap the other calls; inactive = mostly above about 0.92. This is one part of the list.

Test: chemical genetic growth profiling, strain panel (AID 1159580);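 also: tested at 20 µM; growth read once vehicle control cultures reached saturation at 30 °C; 1 = growth at the plate median or of vehicle wells; lower values mean less growth of the strain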
Conditions: growth OD

Measured: normalized growth

NCCCC(=O)O
inactive: S. cerevisiae deletion strains, locus YAL013W, strain DEP1, hits give low values 1 and 0.982 | S. cerevisiae deletion strains, locus YAL040C, strain CLN3, hits give low values 0.965 | S. cerevisiae deletion strains, locus YBR021W, strain FUR4, hits give low values 1.01 | S. cerevisiae deletion strains, locus YBR229C, strain ROT2, hits give low values 1.01 | S. cerevisiae deletion strains, locus YCL029C, strain bik1, hits give low values 1.04 | S. cerevisiae deletion strains, locus YDL035C, strain GPR1, hits give low values 1.01 | S. cerevisiae deletion strains, locus YDL074C, strain BRE1, hits give low values 1.01 | S. cerevisiae deletion strains, locus YDL101C, strain DUN1, hits give low values 1.01 | S. cerevisiae deletion strains, locus YDL134C, strain PPH21, hits give low values 1.01 | S. cerevisiae deletion strains, locus YDL185W, strain tfp1, hits give low values 1.01 | S. cerevisiae deletion strains, locus YDL192W, strain arf1, hits give low values 1.02 | S. cerevisiae deletion strains, locus YDR101C, strain arx1, hits give low values 1.03 | S. cerevisiae deletion strains, locus YDR150W, strain NUM1, hits give low values 1.01 | S. cerevisiae deletion strains, locus YDR162C, strain NBP2, hits give low values 1 | S. cerevisiae deletion strains, locus YDR318W, strain mcm21, hits give low values 1.02 | S. cerevisiae deletion strains, locus YDR363W, strain ESC2, hits give low values 1.02 | S. cerevisiae deletion strains, locus YDR388W, hits give low values 1.02 | S. cerevisiae deletion strains, locus YDR502C, strain sam2, hits give low values 1.03 | S. cerevisiae deletion strains, locus YEL061C, strain CIN8, hits give low values 1 | S. cerevisiae deletion strains, locus YER002W, strain NOP16, hits give low values 0.993 | S. cerevisiae deletion strains, locus YER110C, hits give low values 1.04 | S. cerevisiae deletion strains, locus YER155C, strain BEM2, hits give low values 1.01 | S. cerevisiae deletion strains, locus YER167W, strain BCK2, hits give low values 1.01 | S. cerevisiae deletion strains, locus YGL078C, strain dbp3, hits give low values 1.03 | S. cerevisiae deletion strains, locus YGL086W, strain mad1, hits give low values 1.02 | S. cerevisiae deletion strains, locus YGL248W, strain PDE1, hits give low values 1.01 | S. cerevisiae deletion strains, locus YGR078C, strain PAC10, hits give low values 1.01 | S. cerevisiae deletion strains, locus YGR135W, strain pre9, hits give low values 1.04 | S. cerevisiae deletion strains, locus YGR229C, strain SMI1, hits give low values 1.03 and 0.998 | S. cerevisiae deletion strains, locus YGR252W, strain gcn5, hits give low values 1.07 | S. cerevisiae deletion strains, locus YHR030C, strain SLT2, hits give low values 1.01 | S. cerevisiae deletion strains, locus YHR079C, strain IRE1 (second series), hits give low values 1.02 | S. cerevisiae deletion strains, locus YHR079C, strain IRE1, hits give low values 0.994 | S. cerevisiae deletion strains, locus YHR094C, strain hxt1, hits give low values 1.02 | S. cerevisiae deletion strains, locus YHR129C, strain ARP1, hits give low values 1 | S. cerevisiae deletion strains, locus YHR200W, strain rpn10, hits give low values 1.02 | S. cerevisiae deletion strains, locus YIL066C, strain RNR3, hits give low values 1.01 | S. cerevisiae deletion strains, locus YIL073C, strain SPO22, hits give low values 1.06 | S. cerevisiae deletion strains, locus YIL125W, strain kgd1, hits give low values 1.02 | S. cerevisiae deletion strains, locus YIR030C, strain dcg1, hits give low values 1.04 | S. cerevisiae deletion strains, locus YJL095W, strain BCK1, hits give low values 1.01 and 0.999 | S. cerevisiae deletion strains, locus YJL134W, strain LCB3, hits give low values 1.01 | S. cerevisiae deletion strains, locus YJL168C, strain set2, hits give low values 1.03 | S. cerevisiae deletion strains, locus YJL187C, strain SWE1 (second series), hits give low values 1.01 | S. cerevisiae deletion strains, locus YJR043C, strain POL32, hits give low values 1 | S. cerevisiae deletion strains, locus YJR066W, strain TOR1, hits give low values 0.949 | S. cerevisiae deletion strains, locus YJR075W, strain HOC1, hits give low values 1.01 | S. cerevisiae deletion strains, locus YKL009W, strain mrt4, hits give low values 0.999 | S. cerevisiae deletion strains, locus YKL068W, hits give low values 1.01 | S. cerevisiae deletion strains, locus YKL085W, strain MDH1 (second series), hits give low values 1 | S. cerevisiae deletion strains, locus YKL085W, strain MDH1, hits give low values 1 | S. cerevisiae deletion strains, locus YKL190W, strain CNB1, hits give low values 1 | S. cerevisiae deletion strains, locus YKR001C, strain vps1, hits give low values 1.03 | S. cerevisiae deletion strains, locus YLR039C, strain RIC1, hits give low values 0.999 | S. cerevisiae deletion strains, locus YLR058C, strain SHM2, hits give low values 1.01 | S. cerevisiae deletion strains, locus YLR102C, strain apc9, hits give low values 1.03 | S. cerevisiae deletion strains, locus YLR113W, strain HOG1, hits give low values 0.996 | S. cerevisiae deletion strains, locus YLR262C, strain YPT6, hits give low values 1 | S. cerevisiae deletion strains, locus YLR268W, strain sec22, hits give low values 1.03 | S. cerevisiae deletion strains, locus YLR330W, strain CHS5, hits give low values 1 | S. cerevisiae deletion strains, locus YLR342W, strain FKS1 (second series), hits give low values 0.994 | S. cerevisiae deletion strains, locus YLR371W, strain rom2, hits give low values 1.03 | S. cerevisiae deletion strains, locus YLR418C, strain cdc73, hits give low values 1.08 | S. cerevisiae deletion strains, locus YML016C, strain PPZ1, hits give low values 1.01 | S. cerevisiae deletion strains, locus YML032C, strain rad52, hits give low values 1.04 | S. cerevisiae deletion strains, locus YML124C, strain tub3, hits give low values 1.03 | S. cerevisiae deletion strains, locus YMR078C, strain ctf18, hits give low values 1.03 | S. cerevisiae deletion strains, locus YMR223W, strain ubp8, hits give low values 1.02 | S. cerevisiae deletion strains, locus YMR263W, strain SAP30, hits give low values 1.01 | S. cerevisiae deletion strains, locus YMR307W, strain GAS1, hits give low values 1.02 | S. cerevisiae deletion strains, locus YNL067W, strain RPL9B, hits give low values 1.01 | S. cerevisiae deletion strains, locus YNL128W, strain TEP1, hits give low values 1.02 and 0.979 | S. cerevisiae deletion strains, locus YNL153C, strain GIM3, hits give low values 1.01 | S. cerevisiae deletion strains, locus YNL175C, strain NOP13, hits give low values 0.995 | S. cerevisiae deletion strains, locus YNL183C, strain NPR1, hits give low values 0.918 | S. cerevisiae deletion strains, locus YNL197C, strain WHI3, hits give low values 0.975 | S. cerevisiae deletion strains, locus YNL224C, strain SQS1, hits give low values 1.02 | S. cerevisiae deletion strains, locus YNL233W, strain BNI4, hits give low values 1 | S. cerevisiae deletion strains, locus YNL250W, strain rad50, hits give low values 1.03 | S. cerevisiae deletion strains, locus YNL271C, strain bni1, hits give low values 1.03 | S. cerevisiae deletion strains, locus YNL298W, strain CLA4, hits give low values 1.05 | S. cerevisiae deletion strains, locus YNL307C, strain MCK1, hits give low values 1.03 | S. cerevisiae deletion strains, locus YNL322C, strain KRE1, hits give low values 1.01 and 0.99 | S. cerevisiae deletion strains, locus YNR052C, strain pop2, hits give low values 1.02 | S. cerevisiae deletion strains, locus YOL006C, strain TOP1, hits give low values 1.03 | S. cerevisiae deletion strains, locus YOL012C, strain htz1 1.29 | S. cerevisiae deletion strains, locus YOL147C, strain pex11, hits give low values 1.04 | S. cerevisiae deletion strains, locus YOR061W, strain CKA2, hits give low values 1.01 | S. cerevisiae deletion strains, locus YOR069W, strain VPS5, hits give low values 1 | S. cerevisiae deletion strains, locus YOR083W, strain WHI5 (second series), hits give low values 0.99 | S. cerevisiae deletion strains, locus YOR136W, strain idh2, hits give low values 1.02 | S. cerevisiae deletion strains, locus YOR144C, strain elg1, hits give low values 1.03 | S. cerevisiae deletion strains, locus YOR184W, strain ser1, hits give low values 1.03 | S. cerevisiae deletion strains, locus YOR231W, strain MKK1, hits give low values 1 | S. cerevisiae deletion strains, locus YOR316C, strain cot1, hits give low values 1.03 | S. cerevisiae deletion strains, locus YPL055C, strain LGE1, hits give low values 1.03 | S. cerevisiae deletion strains, locus YPL241C, strain CIN2, hits give low values 0.999 | S. cerevisiae deletion strains, locus YPL256C, strain CLN2, hits give low values 0.985 | S. cerevisiae deletion strains, locus YPR119W, strain clb2, hits give low values 1.02 | S. cerevisiae deletion strains, locus YPR141C, strain kar3, hits give low values 1.02 | S. cerevisiae deletion strains, locus YPR163C, strain tif3, hits give low values 1.04 | S. cerevisiae deletion strains, locus YPR167C, strain met16, hits give low values 1.02 | S. cerevisiae deletion strains, strain wtn01, hits give low values 1.03 | S. cerevisiae strains, strain wild type, hits give low values 1.01
